The source of these data is the supplement of paper PMC8728848.

Common to all, as to experiment: glycan array binding signal (z-score within array); higher = stronger binding
What all share (settings): glycan notation: IUPAC condensed, linker removed; mutation: R85A

Assay [1] concerns the target Fuc(a1-2)Gal(b1-3)GlcNAc(b1-2)Man(a1-3)[Fuc(a1-2)Gal(b1-3)GlcNAc(b1-2)Man(a1-6)]Man(b1-4)GlcNAc(b1-4)GlcNAc. The essentials:
(§1)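 Columns mapping to the same glycan were averaged after glycan names were converted to IUPAC-condensed notation. The data come from 3228 arrays in the Consortium for Functional Glycomics database, limited to those with an available protein sequence. Binding is reported as a within-array Z-score averaged across arrays of one protein sequence and across linkers.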

The target in another assay is Fuc(a1-2)Gal6S(b1-4)Glc. The procedure, abridged: as §1
Assay [2] deals with Fuc(a1-2)[Gal(a1-3)]Gal(b1-3)GlcNAc(b1-2)Man(a1-3)[Fuc(a1-2)[Gal(a1-3)]Gal(b1-3)GlcNAc(b1-2)Man(a1-6)]Man(b1-4)GlcNAc(b1-4)GlcNAc. The procedure, abridged:
as §1

For assay [3], the target named is Fuc(a1-2)[Gal(a1-3)]Gal(b1-4)GlcNAc. The procedure, abridged:
as §1

For assay [4], the target named is Fuc(a1-3)[Gal(b1-4)]Glc6S. The procedure, abridged: as §1
The target of assay [5] is Fuc(a1-3)[Gal(b1-4)]GlcNAc(b1-3)Gal(b1-3)[Fuc(a1-4)]GlcNAc. The procedure, abridged:
as §1

A further assay addresses Gal(a1-3)Gal(b1-4)Glc. The essentials: as §1
The target of a further assay is Gal(a1-4)Gal(b1-4)Glc. The essentials:
as §1

Assay [6] concerns the target Gal(b1-3)Gal(b1-4)GlcNAc(b1-2)Man(a1-3)[Gal(b1-3)Gal(b1-4)GlcNAc(b1-2)Man(a1-6)]Man(b1-4)GlcNAc(b1-4)GlcNAc. The procedure, abridged: as §1
Assay [7] concerns the target Gal(b1-3)GlcNAc(b1-2)Man(a1-3)[Gal(b1-3)GlcNAc(b1-2)Man(a1-6)]Man(b1-4)GlcNAc(b1-4)GlcNAc. The procedure, abridged: as §1
For assay [8], the target named is Gal(b1-3)GlcNAc(b1-3)Gal(b1-4)GlcNAc(b1-6)[Gal(b1-3)GlcNAc(b1-3)]Gal(b1-4)Glc. The essentials: as §1
The next assay addresses Gal3S(b1-3)GalNAc. The procedure, abridged:
as §1

The target of another assay is Gal3S(b1-3)GlcNAc. The procedure, abridged: as §1
The target in the next assay is Gal3S(b1-4)Glc. The procedure, abridged: as §1
The next assay concerns the target Gal3S(b1-4)Glc6S. The essentials:
as §1

The target in the next assay is Gal3S(b1-4)GlcNAc6S. The procedure, abridged: as §1
The target of another assay is Gal4S6S(b1-4)GlcNAc. The essentials:
as §1

The next assay deals with Gal6S(b1-4)Glc6S. The essentials:
as §1

Assay [9] concerns the target GlcNAc(b1-2)Man(a1-3)[GlcNAc(b1-2)Man(a1-6)]Man(b1-4)GlcNAc(b1-4)GlcNAc. The procedure, abridged: as §1
In assay [10] the target is GlcNAc(b1-3)Gal(b1-4)GlcNAc(b1-3)Gal(b1-4)GlcNAc. The procedure, abridged: as §1
Another assay concerns the target Neu5Ac(a2-3)Gal(b1-4)Glc. The essentials: as §1
In a further assay the target is Neu5Ac(a2-3)GalNAc. The procedure, abridged:
as §1

The target of assay [11] is Neu5Ac(a2-6)Gal(b1-4)GlcNAc(b1-3)GalNAc. The essentials: as §1
The target of another assay is Neu5Ac(a2-8)Neu5Ac. The procedure, abridged:
as §1

This excerpt belongs to a sample that is enriched for the strongest signals.

B1: rAAL (Agrocybe aegerita), Q6WY08 (protein)
chain: MQGVNIYNISAGTSVDLAAPVTTGDIVTFFSSALNLNAGAGNPNNTTLNLFAENGAYLLHIAFRLQENVIIFNSRQPDGPWLVEQAVSDVANQFAGIDGKAMVTVFDHGDKYQVVINEKTVIQYTKQISGLTLSLSYNATEETSIFSTVVEAVTYTGLALEHHHHHH
Turning to B1, the “glycan array binding signal (z-score)” value in assay [1] was -0.123; with Fuc(a1-2)Gal6S(b1-4)Glc, -0.131; in assay [2], -0.093; in assay [3], -0.127; in assay [4], -0.13; in [5] it was -0.132. Moreover, the “glycan array binding signal (z-score)” value in the assay with Gal(a1-3)Gal(b1-4)Glc was 1.02; with Gal(a1-4)Gal(b1-4)Glc, -0.133; in assay [6], 9.2; in [7], -0.072; in assay [8], 0.051; with Gal3S(b1-3)GalNAc it was 14.6. Besides, the “glycan array binding signal (z-score)” value with Gal3S(b1-3)GlcNAc was 3.42; with Gal3S(b1-4)Glc, 3.77; with Gal3S(b1-4)Glc6S, 4.38; with Gal3S(b1-4)GlcNAc6S, 0.209; in the assay with Gal4S6S(b1-4)GlcNAc, -0.136; with Gal6S(b1-4)Glc6S, -0.121. The “glycan array binding signal (z-score)” value was -0.127 in assay [9]; -0.136 in assay [10]; 0.216 with Neu5Ac(a2-3)Gal(b1-4)Glc; -0.131 with Neu5Ac(a2-3)GalNAc; 1.17 in assay [11]; -0.125 in the assay with Neu5Ac(a2-8)Neu5Ac.
